Measurements taken from PubChem BioAssay (EPA / NIEHS).
Calls of active or inactive are those of the source. How the source made its calls: active means hit-call score of the fitted dose curve at least 0.9, where 1 is the maximum; inactive means score below 0.9.

experiment: ATG_NFI_CIS: Attagene CIS-FACTORIAL HepG2 Assay for human Nuclear Factor I (NFI) (AID 2282989); details: HepG2 cis-regulatory reporter, NFI response element transcription; actives raise or lower the signal
Procedure: ATG_CIS is a cell-based, multiplexed-readout assay that uses HepG2, a human liver cell line, with measurements taken at 24 hours after chemical dosing in a 24-well plate.ATG_NFI_CIS is one of 52 assay component(s) measured or calculated from the ATG_CIS assay. It is designed to make measurements of mRNA induction, a form of inducible reporter, as detected with fluorescence intensity signals by Reverse transcription polymerase chain reaction (RT-PCR) and Capillary electrophoresis technology.Data from the assay component ATG_NFI_CIS was analyzed into 1 assay endpoint. This assay endpoint, ATG_NFI_CIS, was analyzed with bidirectional fitting relative to DMSO as the negative control and baseline of activity. Using a type of inducible reporter, measures of mRNA for gain or loss-of-signal activity can be used to understand the reporter gene at the transcription factor-level as they relate to the gene NFIA. Furthermore, this assay endpoint can be referred to as a primary readout, because this assay has produced multiple assay endpoints where this one serves a reporter gene function. To generalize the intended target to other relatable targets, this assay endpoint is annotated to the dna binding intended target family, where the subfamily is nuclear factor I.
Human liver HepG2 cells are transiently transfected with multiple reporter transcription units (MRTUs) in 6-well plates using FuGene 6 reagent (Roche; 3 ml FuGene/1 mg DNA). The MRTU constructs are regulated by a cis-regulating element (promoter). […] A major difference between the CIS and TRANS system is that in CIS activities of endogenous TFs are measured, whereas the TRANS assay evaluates changes in activities of exogenous, chimeric NR-Gal4 proteins. […] At the end of 24 hour incubation, total RNA was isolated using TriZol reagent (Invitrogen). The isolated RNA is then reverse-transcribed using oligo(dT) primer and Mo-MLV reverse transcriptase (Invitrogen) with DNAse I (Ambion) treatment for 30 min. The one-tenth of the produced cDNA was amplified by PCR using Taq DNA polymerase (Invitrogen) and two reporter sequence-specific primers. The PCR products were fluorescently labeled by primer extension with 6-arboxyfluorescein (6-FAM) 5'-labeled reporter sequence-specific primer (2 min at 95 C, 20 s at 68 C and 10 min at 72 C) and these products were digested with 5U of HpaI (New England Biolabs) for 2h at 37 C. The fragments were purified using Qiaquick PCR columns (Qiagen), analyzed on an ABI 3130xL genetic analyzer (Applied Biosystems) with peak positions identified by using a set of X-rhodamine (ROX)-labeled MapMarker1000 molecular weight standards (BioVentures). The raw capillary electrophoresis data was processed using Attagraph software (Attagene).

| Compound | outcome | AC50 |
| --- | --- | --- |
| Nc1nc(N)nc(Cl)n1 | inactive |  |
| CCOP(=O)(OCC)SCCSCC | inactive |  |
| O=CCCl | inactive |  |
| ClCc1ccccc1CCl | inactive |  |
| C#CCO | inactive |  |
| N#CCCC(Br)(C#N)CBr (stereo not given) |  | 54.3 µM (active) |
| CC(C)N(C(=O)CCl)c1ccccc1 |  | 24.3 µM (active) |
| CN(C)[C@@H]1C(=O)C(C(N)=O)=C(O)[C@@]2(O)C(=O)C3=C(O)c4c(O)ccc(Cl)c4[C@@](C)(O)[C@H]3C[C@@H]12 | inactive |  |
| C=C(C)[C@@H]1CC=C(C=O)CC1 | inactive |  |
| O=S(=O)(F)C(F)(F)C(F)(F)C(F)(F)C(F)(F)F | inactive |  |
| O=C=Nc1ccc(Cl)cc1 | inactive |  |
| COP(=S)(OC)Oc1cc(Cl)c(I)cc1Cl |  | 29.1 µM (active) |
| CN(N=O)C(N)=O | inactive |  |
| Nc1c(Oc2ccccc2)cc(O)c2c1C(=O)c1ccccc1C2=O | inactive |  |
| Oc1ccc(Cc2ccc(O)cc2)cc1 | inactive |  |
| BrCc1ccc(Br)cc1 | inactive |  |
| O=C1C=CC(=O)c2ccccc21 | inactive |  |
| CC[N+](CC)(CC)CC | inactive |  |
| C[CH2][Hg][S]c1ccccc1C(=O)O |  | 1.58 µM (active) |
| CS(=O)(=O)c1ccc(C(=O)C2C(=O)CCCC2=O)c(Cl)c1COCC(F)(F)F | inactive |  |

| Compound | outcome | AC50 |
| --- | --- | --- |
| CCCCC(CC)COC(=O)Cl (stereo not given) | inactive |  |
| COc1ccc([N+](=O)[O-])cc1O | inactive |  |
| Nc1ccc(Br)cc1 | inactive |  |
| OC(Cc1ccccc1Cl)(Cn1[nH]cnc1=S)C1(Cl)CC1 (stereo not given) | inactive |  |
| Nc1nc(=S)[nH][nH]1 | inactive |  |
| ClCc1ccccc1Cl | inactive |  |
| Clc1cc(C(Cl)(Cl)Cl)cnc1Cl |  | 44.8 µM (active) |
| CC1(C)[C@H](/C=C2\CCSC2=O)[C@@H]1C(=O)OCc1coc(Cc2ccccc2)c1 | inactive |  |
| CC(C)(C)c1ccc(CCOc2ncnc3ccccc23)cc1 | inactive |  |
| CCOP(=S)(OCC)O/N=C(\C#N)c1ccccc1 | inactive |  |
| Cc1ccc2nc3sc(=O)sc3nc2c1 | inactive |  |
| BrCC(Br)c1ccccc1 (stereo not given) | inactive |  |
| Nc1ccc(N)cc1 | inactive |  |
| Cc1cc(C)cc(C)c1 | inactive |  |
| O=C(CBr)c1ccc(O)cc1 | inactive |  |
| N#CS | inactive |  |
| O=C(NC(=O)c1c(F)cccc1F)Nc1ccc(Cl)cc1 | inactive |  |
| C=CC(=O)OCC(COC(=O)C=C)(COC(=O)C=C)COC(=O)C=C | inactive |  |
| Cc1ccc(OP(=O)(Oc2ccc(C)cc2C)Oc2ccc(C)cc2C)c(C)c1 | inactive |  |
| CCCCCCCCCCBr | inactive |  |
